Assay results from PubChem BioAssay (NCATS).
Records with an inconclusive call do not appear. Active and inactive are the calls of the source. The call rests on the fitted dose curve; in most records, active means well fitted inhibition curve with a large enough effect; inconclusive means small, poorly fitted or top-dose-only effect; inactive means flat fitted curve, though single readings scatter.

Key:
Experiment in all cases: qHTS profiling for inhibitors of Plasmodium falciparum proliferation (AID 504749); further: nearly all actives have a fitted effect of over 60% in size
Settings in all cases: P. falciparum in erythrocytes, SYBR Green DNA, 72 h; series mostly up to 28.7 µM
[1] = tested on: CP297
How it was run: (§1)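 SYBR Green fluorescence (ex 485 nm, em 535 nm) reports parasite DNA after 72 h compound exposure of infected red cells at 0.3% parasitemia, 2.5% hematocrit; signal normalized to 0.29 uM artemisinin and vehicle wells.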

[2] = tested on: CP305
How it was run: as §1

[3] = tested on: CP315
How it was run: as §1

[4] = tested on: CP325
How it was run: as §1

[5] = tested on: CP329
How it was run: as §1

[6] = tested on: CP335
How it was run: as §1

[7] = tested on: DFO2036
How it was run: as §1

[8] = tested on: DIV14
How it was run: as §1

[9] = tested on: DIV17
How it was run: as §1

[10] = tested on: DIV30
How it was run: as §1

[11] = tested on: Dd2
How it was run: as §1

[12] = tested on: ECU
How it was run: as §1

[13] = tested on: FAB9
How it was run: as §1

[14] = tested on: HB3
How it was run: as §1

[15] = tested on: ICS
How it was run: as §1

[16] = tested on: JCK
How it was run: as §1

[17] = tested on: N140
How it was run: as §1

[18] = tested on: P93_24
How it was run: as §1

[19] = tested on: P94_40
How it was run: as §1

[20] = tested on: GB4
How it was run: as §1

Measured: Potency
Potency means the concentration at half of the fitted maximal effect.

CCN(CC)CCOc1ccccc1OC
not listed: [20]
inactive: all other assays above

Nc1ncnc2c1ncn2[C@H]1CC[C@@H](CO)O1
inactive: all assays above

[O]=[Bi][O]C(=O)[O][Bi]=[O]
not listed: [15]
inactive: all other assays above

O=C1c2ccccc2C(=O)C1c1ccc(Cl)cc1
not listed: [12] | [15]
inactive: all other assays above

CO[C@H]1C[C@@H]2CC[C@@H](C)[C@@](O)(O2)C(=O)C(=O)N2CCCC[C@H]2C(=O)O[C@H]([C@H](C)C[C@@H]2CC[C@@H](OC(=O)C(C)(CO)CO)[C@H](OC)C2)CC(=O)[C@H](C)/C=C(\C)[C@@H](O)[C@@H](OC)C(=O)[C@H](C)C[C@H](C)/C=C/C=C/C=C/1C
inactive: all assays above

Cc1cc(C)c(NC(=O)C[C@H](CC(=O)O)c2cccc3ccccc23)c(C(=O)N2CCC3(CCCC3)CC2)c1
not listed: [11] | [15]
inactive: all other assays above

S=C1SCN(Cc2ccccc2)CN1Cc1ccccc1
not listed: [18]
inactive: all other assays above

Cc1ccc(S(=O)(=O)O)cc1C
not listed: [6]
inactive: all other assays above

Nc1ccc(N=Nc2ccccc2)c(N)n1
active: [20] 13.5 µM
not listed: [6] | [12] | [13] | [17]
inactive: all other assays above

NC(N)=O
not listed: [8]
inactive: all other assays above

CCC(O)c1ccccc1 (centres undefined)
not listed: [6]
inactive: all other assays above

O=C1[O][Bi][O]c2ccccc21
not listed: [6]
inactive: all other assays above

CC(/C=C/C=C(\C)C(=O)O[C@@H]1O[C@H](CO[C@@H]2O[C@H](CO)[C@@H](O)[C@H](O)[C@H]2O)[C@@H](O)[C@H](O)[C@H]1O)=C\C=C\C=C(C)\C=C\C=C(/C)C(=O)O[C@@H]1O[C@H](CO[C@@H]2O[C@H](CO)[C@@H](O)[C@H](O)[C@H]2O)[C@@H](O)[C@H](O)[C@H]1O
not listed: [8]
inactive: all other assays above
